A selection: hits, their analogues and other compounds. The true share with any hit is near 19%.
HT1080-NT tox – qHTS for induction of synthetic lethality in tumor cells producing 2HG: qHTS for the HT-1080-NT fibrosarcoma cell line. HT-1080-NT fibrosarcoma viability, CellTiter-Glo ATP luminescence, 48 h. Potency, µM (top dose mostly 46.1 µM), inactives show at the highest dose activity, negative = less viability, hits mostly cytotoxic. hit rate 1.6% among 360,000;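 note: NT is the 2HG producing partner of a matched IDH1 knockdown line; potency is the fitted concentration of half-maximal effect; 0% = DMSO-treated cells and -100% = media-only wells without cells; nearly all actives have a fitted effect of over 55% in size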
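Luminescent CellTiter-Glo readout after 48 hours of compound exposure at 37 degrees C defined viability of HT-1080-NT cells. Activity was normalized to DMSO wells and cell-free media wells; concentration-response curves were fitted and assigned curve classes.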
TDP1 cell noCPT – qHTS for Inhibitors of human tyrosyl-DNA phosphodiesterase 1 (TDP1): qHTS in cells in absence of CPT; DT40 Tdp1-/- hTDP1 cells, no CPT, ATP luminescence, 48 h; hit rate 15% among 420,000; Potency, µM (top dose mostly 46.2 µM), inactives show at the top dose activity change, negative = growth inhibition, actives largely listed as inhibitors; AID 686978, 2013; note: potency is the fitted concentration of half-maximal effect; nearly all actives have a fitted effect of over 55% in size
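A cellular qHTS used chicken DT40 cells lacking endogenous Tdp1 but carrying stably transfected human TDP1. Compounds were applied without camptothecin, and cell growth kinetics were judged by ATP-dependent luminescence after ≥48 hr.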
TDP1 cell CPT – qHTS for Inhibitors of human tyrosyl-DNA phosphodiesterase 1 (TDP1): qHTS in cells in presence of CPT | chicken DT40 Tdp1-/-;hTDP1 cells + 20 nM CPT, ATP luminescence, 48 h | Potency, µM (top dose mostly 46.2 µM), inactives show at the top dose activity change, negative = growth inhibition, usual class: inhibitors | hit rate 12% among 420,000; note: potency is the fitted concentration of half-maximal effect; nearly all actives have a fitted effect of over 55% in size
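Chicken DT40 Tdp1-/- cells complemented with human TDP1, 400 cells/well, exposed to compounds plus 20 nM camptothecin for at least 48 h at 37 C; viability read as ATP content by CellTiter-Glo luminescence.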
HT1080 IDH1KD tx – qHTS for induction of synthetic lethality in tumor cells producing 2HG: qHTS for the HT-1080-IDH1KD cell line. AID 686971, 2013. hit rate 2% among 360,000. HT-1080 IDH1 knockdown viability, ATP luminescence, 48 h. Potency, µM (doses to about 46.1 µM), inactives show at the highest dose activity, negative = toxicity, actives largely listed as cytotoxic;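 note: potency is the fitted concentration of half-maximal effect; 0% = DMSO wells and -100% = cell-free medium wells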
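% activity derives from luminescence (CellTiter-Glo), normalised to DMSO and no-cell wells. HT-1080-IDH1KD cells, 750/well, had 48 h compound exposure at 37 °C.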
ELG1 repair inh – qHTS screen for small molecules that inhibit ELG1-dependent DNA repair in human embryonic kidney (HEK293T) cells expressing luciferase-tagged ELG1; HEK293T ELG1-luciferase reporter, luminescence, 16 h; DNA damage induced by 5-fluorouridine; Potency, µM (doses to about 46.1 µM), inactives show at the highest dose activity change, negative = inhibition, usual class: inhibitors; hit rate 2.3% among 330,000; AID 504467, 2011; note: potency is the fitted concentration of half-maximal effect; nearly all actives have a fitted effect of over 55% in size
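Luminescence from the luciferase reporter, measured 30 min after ONE-Glo reagent at room temperature, was the read-out. Beforehand, 2,000 cells per well were exposed for 16 hr at 37 °C to 5-fluorouridine together with compound or vehicle.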
IL-1B inflam inh – qHTS for Inhibitors of Inflammasome Signaling: IL-1-beta AlphaLISA Primary Screen; THP-1 LPS/ATP IL-1B secretion, AlphaLISA, 16 h; stronger effect = lower value; activity change, % at 57.5 µM; hit rate 4.7% among 360,000; AID 743279, 2014; in the data active = activity change below about -50%; inconclusive = mostly about -30% to -49%
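Secreted IL-1B measured by AlphaLISA bead assay after 16 h compound exposure of THP-1 cells; compounds (final up to 57.5 uM) added 1 h before LPS (250 ng/mL) and ATP (1.25 mM) stimulation; lower signal means less secretion.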
The depositor's hits bear a star; u = inconclusive; x = no result given; [ ] = dose if it differs, or a comment. Unless noted, calls come from the whole dose curve; as a rule, active = well fitted curve in the direction sought with a large enough effect; inconclusive = small, poorly fitted or top-dose-only effect, or another doubt; inactive = no such curve, though single readings can be large; an effect the other way counts as inactive or inconclusive. Unless noted, % is set by controls: 0 for no effect and ±100 for the full control effect.

SMILES	HT1080-NT tox	TDP1 cell noCPT	TDP1 cell CPT	HT1080 IDH1KD tx	ELG1 repair inh	IL-1B inflam inh
O=C(Nc1ccccc1C(=O)O)c1cccc(NC(=O)c2ccc(Br)o2)c1	-6%	1.6µM*	-7%	-3%	2%	-6
C[C@@H]1CN([C@@H](C)CO)C(=O)CCCn2nncc2CO[C@H]1CN(C)C(=O)c1ccccc1	2%	1%	-1%	6%	x	-6
COc1ccc(-c2cc(C(=O)N3CCCCCC3)c3cc(C)ccc3n2)cc1	0%	u	u	-28%	8%	-3
CC(C)N1C(=O)NC2NC(=O)N(C(C)C)C21 (stereo not given)	11%	-1%	1%	1%	x	55
O=C(Nc1nc2ccc(Cl)cc2s1)c1ccc(N2CCCCC2)c([N+](=O)[O-])c1	-1%	21µM*	16µM*	3%	u	u
c1ccc(-c2csc3ncnc(NCCN4CCOCC4)c23)cc1	u	9.2µM*	12µM*	u	16µM*	-11
CCOC(=O)C1=C(CN(C)Cc2ccccc2)NC(=O)NC1c1ccc(OC(C)C)cc1 (stereo not given)	x	16µM*	16µM*	x	x	x
COc1ccc(NC(=O)/C(=C\c2ccco2)NC(=O)c2ccco2)cc1	2%	6%	3%	0%	7%	-7
COC(=O)C1(Cc2ccc(O)cc2)OC(=O)C(O)=C1c1ccc(O)cc1 (stereo not given)	1%	-1%	15%	9%	1%	7
CCOC(=O)C1=C(c2ccccc2)OC(N)=C(C#N)C1c1ccncc1 (stereo not given)	-6%	u	23µM*	-3%	6%	-15
CC(C)Cc1nc(Nc2ccccc2C#N)c2nnn(Cc3ccccc3)c2n1	u	u	-26%	18µM*	u	u
CC(=O)Oc1ccc(Cn2c(C)c(C(=O)NCc3ccc4c(c3)OCCO4)sc2=O)cc1	-17%	16µM*	u	-16%	x	19
COc1cccc(CNC(=O)C(C)n2c(=O)cc(-c3ccccc3)c3c(C)nn(C)c32)c1 (stereo not given)	x	-49%	u	x	x	x
CC(=O)N1CCc2c(sc3c2c(=O)n(-c2ccccc2C)c(=O)n3CC(=O)c2ccccc2)C1	x	-23%	-2%	x	x	x
Cc1ccc(/C=C(\C#N)C(=O)Nc2ccccn2)o1	4%	-6%	0%	4%	u	0
CCOc1ccccc1OCC(=O)NC1CCSc2ccccc21 (stereo not given)	0%	u	u	-1%	x	41
Cc1cc(NO)c(C(C)C)cc1N=O	-19%	10µM*	8.2µM*	-21%	-12%	-85*
COc1ccc(CNc2nc3ccccc3n2CCN2CCCCC2)cc1	-18%	21µM*	18µM*	-21%	u	u
O=C(CCCCCn1c(=O)c2sccc2n(Cc2ccccc2Cl)c1=O)NCc1ccc2c(c1)OCO2	x	-26%	-22%	x	x	x
CCc1noc(-c2ccc(N(C)Cc3ccc(OC)cc3)c([N+](=O)[O-])c2)n1	x	5.8µM*	6.5µM*	x	x	x
CCn1c(SCC(=O)Nc2ccc(N(C)C)cc2)nnc1-c1ccco1	-3%	-4%	13%	-9%	7%	-5
Cc1cc(=O)n(Cc2c(F)cccc2Cl)c2c1c(C)nn2-c1cccc(F)c1	x	-2%	-20%	x	x	x
COc1cccc(C2(CC(=O)N3CCC(c4nc5ccccc5o4)CC3)CC(=O)N(C)C2=O)c1 (stereo not given)	x	1%	7%	x	x	x
CCC(C)NC(=O)c1sc2nc(C)c(C(=O)Nc3ccc(C)cc3C)c(-c3ccc(NC(C)=O)cc3)c2c1N (stereo not given)	x	u	21µM*	x	x	x
S=C(NNc1cccc(Cl)c1)NC1CCCCC1	u	u	u	15µM*	u	-108*
SMILES	HT1080-NT tox	TDP1 cell noCPT	TDP1 cell CPT	HT1080 IDH1KD tx	ELG1 repair inh	IL-1B inflam inh
Cc1cccc(-c2nc(CN3CCCC(C(=O)NC4CCCC4)C3)c(C)o2)c1 (stereo not given)	u	12µM*	u	u	u	-24
COc1ccc(-c2cc(C(=O)N/N=C/c3cccnc3)c3ccccc3n2)cc1	u	u	9.2µM*	u	u	-12
CCCCNC(=O)CSc1nc2ccccc2nc1Cc1ccccc1	x	-2%	-25%	x	x	x
CCCC[n+]1c(C)ccc2ccccc21	x	16µM*	u	x	x	x
O=[N+]([O-])c1cccc(C=NNc2ccc3ccccc3n2)c1O	-28%	5.8µM*	5.2µM*	u	x	84
Cc1ccc(S(=O)(=O)N2CCN(c3nc(-c4cccs4)nc4ccccc34)CC2)c(C)c1	23%	u	u	1%	x	x
COc1ccc(S(=O)(=O)NCc2cccnc2)cc1NC(=O)c1ccccc1C	-3%	0%	0%	3%	x	11
Cc1ccc(C(=O)N2CCN(C)CC2)cc1[N+](=O)[O-]	14%	5%	3%	17%	6%	5
CC(Oc1ccc(Cl)cc1Cl)C(=O)Nc1cccc(O)c1 (stereo not given)	24%	0%	-16%	19%	u	-11
O=C(/C=C/c1cc2ccccc2o1)c1ccccc1O	u	u	-6%	-22%	u	-102*
CCc1noc(C)c1C(=O)N1CCN(c2cccc(C)c2C)CC1	2%	15µM*	u	-1%	1%	4
CSc1nc(=O)[nH]nc1Sc1ccccc1	4%	u	u	0%	x	1
O=C(NCCc1c[nH]c2ccccc12)C(=O)NCC1OCCN1S(=O)(=O)c1ccc(Cl)cc1 (stereo not given)	0%	21µM*	u	1%	13µM*	7
COc1ccccc1-n1cnnc1SC(C)C(=O)NCC1CCCO1 (stereo not given)	1%	u	-4%	-2%	5%	12

Assay outcomes from PubChem.
